In all, about 1,300 compounds went through this assay and about 270 (21%) were called active. A selection follows. Entries with a potency or affinity are not part of this list. A number with no mark means an inactive call. How the calls were made is not given here.
Assay: cytotoxicity in parental SK-MEL-5 melanoma cells – cell-based, CellTiter-Glo, cherry-picked, set 3, orthogonal assay for MITF inhibitor project, dose response (AID 493240)
Conditions: SK-MEL-5 viability, ATP luminescence (CellTiter-Glo), 24 h; series mostly up to 35 µM; activity change, negative = viability loss: at the top concentration

SMILES	activity change, negative = viability loss
COc1ccc(/C=N/Nc2ccccn2)cc1OC	3.77%
COc1ccc(-c2cc(-c3ccccc3O)[nH]n2)cc1OC	5.33%
CCCCNC(=O)Nc1ccc(C2SCCS2)cc1	-12.7%
CN(C)Cc1c(O)ccc2c1O/C(=C\C=C\c1ccccc1)C2=O	6.11%
O=C(/C=C/c1cccc([N+](=O)[O-])c1)n1cnc2ccccc21	23.4%
Cc1nc2ccccn2c1C(=O)/C=C/c1cccc([N+](=O)[O-])c1	13.3%
CCCOC(=O)c1ccc(NC(=O)C2CCCO2)cc1 (stereo not drawn)	11.9%
CCOc1ccc(NC(=O)Nc2cccc(C(=O)O)c2)cc1	-24.5%
O=C(Nc1nnc(Cc2ccccc2)s1)c1ccccc1	10%
Cc1ccc(O)c(NC(=O)c2ccc3c(c2)C(=O)N(CC(C)C)C3=O)c1	-15.1%
CCN(CC)C(=O)CCCOc1ccc(Cl)cc1Cl	-3.19%
O=C(O)c1cccc(N/N=C/c2cccs2)c1	-4.73%
N#Cc1cc2c(nc1SC1CC(=O)N(c3ccccc3)C1=O)CCC2 (stereo not drawn)	-10.3%
CCOC(=O)c1nnn(-c2ccc([N+](=O)[O-])cc2[N+](=O)[O-])c1C	-37.1%
Cc1ccc2nc3cc([N+](=O)[O-])cc([N+](=O)[O-])c3cc2c1	-29.9%
COc1ccc(Nc2oc(-c3ccc(OC)cc3)nc2C#N)cc1	8.58%
Cc1cccc(-c2nc(C#N)c(NCc3ccco3)o2)c1	11.6%
COC(=O)c1c(C)[nH]c(/C=N/Nc2ccccc2)c1C	-6.74%
OCCNc1c2ccccc2nc2c(F)c(F)c(F)c(F)c12	-36.1%
FC(F)(F)Oc1ccc(-c2cn3cccnc3n2)cc1	-0.472%

SMILES	activity change, negative = viability loss
COc1ccc(NC(=O)Nc2ccc(F)c(F)c2)c(OC)c1	4.2%
Cc1ccc(-c2c[n+](Cc3ccc(Cl)cc3)c3n2CCC3)cc1	-25.2%
Cc1ccc(-c2c[n+](Cc3cccc(Cl)c3)c3n2CCC3)cc1	-18.5%
CC1CC(C)C[N+](=C2C=C(N3CCCC3)CC(C)(C)C2)C1 (stereo not drawn)	-40.1%
COc1ccc(-c2noc(-c3cccs3)n2)cc1OC	4.3%
CCN(CC)S(=O)(=O)c1ccc(N2CCCC2)c(NC(=O)c2ccc([N+](=O)[O-])o2)c1	-23.8%
O=C(Nc1cccnc1Cl)c1cc(-c2ccco2)on1	-0.292%
CSc1nc(N)n2nc(-c3ccccc3)cc2n1	-39.1%
COc1ccc(C(NC(C)=O)c2ccc3cccnc3c2O)c(OC)c1 (stereo not drawn)	-15.9%
CC(=O)c1sc(N/N=C\c2ccc(N(C)C)cc2)nc1C	6.94%
Cc1csc(N/N=C/c2ccc([N+](=O)[O-])cc2)n1	-1.39%
COc1ccc(-c2csc(N(C)C(=O)c3ccco3)n2)cc1	-3.54%
C(=N\Nc1cc(N2CCCCC2)ncn1)/c1ccco1	7.34%
CCOc1ccc(C(=O)N2CCc3ccccc32)cc1	13.3%
CC(=O)Oc1ccc(C)cc1-n1nc2ccccc2n1	-20.8%
CC(=O)Cn1ncc(Br)c(Br)c1=O	-30.7%
O=C(CCCN1C(=O)S/C(=C\c2ccccc2)C1=O)NNC(=O)c1ccccc1O	-13.1%
O=C(CCCCl)NC(=S)Nc1ccc(N2CCOCC2)cc1	-8.43%
N/C(=N\OC(=O)Cc1cccs1)c1ccccc1	0.942%
Cc1cc(C(=O)CSc2nnc3ccccn23)c(C)n1-c1ccccc1	-10.6%

SMILES	activity change, negative = viability loss
O=C(Nc1cnc2ccccn2c1=O)c1ccc(F)cc1	-6.16%
Cc1ccc(NCC(=O)N/N=C\c2ccc([N+](=O)[O-])o2)cc1	-19.5%
CC1(C(=O)N/N=C/c2ccc([N+](=O)[O-])o2)CC1(Br)Br (stereo not drawn)	-26.3%
O=C(Cc1ccc2c(c1)OCO2)NN=Cc1ccc([N+](=O)[O-])o1	-42.9%
Cc1ccc(NC(=O)CCC(=O)N/N=C/c2ccc([N+](=O)[O-])o2)cc1C	-18.4%
CCCCn1c(=O)[nH]c(=O)c2c1nc(Cn1ncc(Cl)c(Cl)c1=O)n2CCC	-22.5%
O=c1c(Cl)c(Cl)cnn1-c1ccccc1	9.14%
CC(=O)OCCCNc1cc(Sc2ccc(Cl)cc2)c2nonc2c1[N+](=O)[O-]	-20.4%
Cc1ccccc1OCc1nc2c3cnn(C)c3ncn2n1	-14.4%
c1cnc(SCCOc2ccc3c(c2)CCC3)nc1	-7.47%
Cc1ccc(NC(=O)c2cnc3ccccc3n2)cc1C	-2.28%
CCn1nccc1C(=O)Nc1ccc(C)c(C)c1	-20.2%
ClC1(Cl)CC1CSc1nnc(-c2ccncc2)o1 (stereo not drawn)	-9.13%
O=C(Nc1ccc2nc3n(c(=O)c2c1)CCCCC3)c1cc([N+](=O)[O-])ccc1F	-9.63%
CC1CCN(CC2C(=O)O[C@@H]3C[C@@]4(C)CCC[C@H](C)C4=C[C@H]23)CC(C)(C)C1 (stereo partly drawn)	11.1%
COc1cc(C(=O)N/N=C(\c2ccccc2)c2ccccn2)cc(OC)c1OC	-31.3%
O=C(NCc1ccc2c(c1)OCO2)c1cc(=O)[nH]c2ccccc12	6.22%
COc1ccc(N(Cc2cc(=O)[nH]c3ccccc23)C(=O)CCl)cc1	-30.3%

Reference: PubChem BioAssay AID493240 (Broad Institute, 2011)
